In PubChem BioAssay AID1851 (National Center for Advancing Translational Sciences (NCATS), 2009):
Out of some 16,000 compounds screened, about 5,700 (36%) were called active. About 24% were inconclusive and are not listed. The list shows a part of the results. Values without a mark were called inactive. Calls follow the shape of the dose curve; as a rule, active = well fitted curve in the direction sought with a large enough effect; inconclusive = small, poorly fitted or top-dose-only effect, or effect the other way; inactive = no such curve, though single readings can be large or run the other way.

What follows are compounds tested against Cytochrome P450 1A2 (Homo sapiens) (UniProt P05177) (assay: Cytochrome panel assay with activity outcomes). Details: recombinant CYP, pro-luciferin dealkylation, luminescence, p450-cyp1a2; series mostly up to 57.1 µM.
% is scaled to controls: 0 for no effect and ±100 for the full control effect.

Cytochrome P450 1A2 (Homo sapiens), sequence (P05177 whole entry, looked up): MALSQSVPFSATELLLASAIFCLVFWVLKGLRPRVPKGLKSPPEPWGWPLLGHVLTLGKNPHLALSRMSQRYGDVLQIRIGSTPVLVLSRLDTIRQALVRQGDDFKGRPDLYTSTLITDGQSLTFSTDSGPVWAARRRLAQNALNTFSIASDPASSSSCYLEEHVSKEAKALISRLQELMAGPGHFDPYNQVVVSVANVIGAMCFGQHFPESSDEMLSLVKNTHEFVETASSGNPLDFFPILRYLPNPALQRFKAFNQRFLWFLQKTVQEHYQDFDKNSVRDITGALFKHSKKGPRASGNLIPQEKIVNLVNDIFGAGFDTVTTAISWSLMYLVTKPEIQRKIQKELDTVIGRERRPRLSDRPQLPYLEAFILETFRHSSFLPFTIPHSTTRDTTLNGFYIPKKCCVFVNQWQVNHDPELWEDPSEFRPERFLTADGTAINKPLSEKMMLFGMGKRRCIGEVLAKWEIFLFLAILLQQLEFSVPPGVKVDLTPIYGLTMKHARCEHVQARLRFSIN

SMILES	AC50	activity, negative = inhibition
O=C(c1csnn1)N1CCC2(CC1)CCN(c1ncccn1)CC2	inactive	
COc1cccc(/C=c2/s/c(=C(\C#N)C(=O)N3CCOCC3)n(-c3ccccc3)c2=O)c1	inactive	
CC(CO)Nc1nc(SCc2ccccc2)nc2sc3c(c12)CCC3 (stereo unspecified)	0.2 µM (active)	
Cc1c(NC(=O)CCCOc2ccccc2)cccc1[N+](=O)[O-]	12.6 µM (active)	
O=C(CCN1CCOCC1)Nc1ccc(F)cc1F		-11.8% [at 11.4 µM]
CN(C)/N=N\c1nc[nH]c1C(N)=O	inactive	
COC(=O)N1CCC[C@@]2(CCN(c3ccccn3)C2)C1	15.8 µM (active)	
Cc1ccc(NC(=O)CN2C(=O)S/C(=C\c3cccn3C)C2=O)cc1	inactive	
Cc1c(-c2ccc(O)cc2)nn(-c2ccc(O)cc2)c1-c1ccc(OCCN2CCCCC2)cc1	12.6 µM (active)	
O=C(NCCc1ccccc1)C(=O)NN=C1CCCC1	12.6 µM (active)	
Nc1nc2c(ncn2COCCO)c(=O)[nH]1	inactive	
CC(=O)Nc1ccc(S(=O)(=O)NC(CC(=O)NCCC2=CCCCC2)C(C)C)cc1 (stereo unspecified)	inactive	
COc1cc(C2C(C#N)=C(N)N(Nc3ccccc3)C3=C2C(=O)CC(C)(C)C3)ccc1OCc1cccc(F)c1 (stereo unspecified)	inactive	
Cc1cc(Br)ccc1NCc1ccccn1	1.12 µM (active)	
CCOc1ccc(CNC(=O)C2CCC(=O)N2C2CCCC2)cc1OC (stereo unspecified)	inactive	
COc1ccc(C2/C(=C(/O)c3ccccc3)C(=O)C(=O)N2CC(C)O)c(OC)c1 (stereo unspecified)	inactive	
c1ccc(-c2nc3ccccc3o2)nc1	0.501 µM (active)	
COc1ccc(OC)c2[nH]c(=O)c(CCNS(=O)(=O)c3ccc(Cl)cc3)cc12	12.6 µM (active)	
O=C(NCc1ccccc1Cl)c1ccc2c(=O)n(CCCN3CCCC3=O)c(=S)[nH]c2c1	inactive	
CN(C)S(=O)(=O)c1ccc(NC(=O)c2cc(F)c(F)cc2Cl)cc1	inactive	
Nc1cc(C(=O)O)[nH]c(=O)n1		-6.95% [at 11.4 µM]
CCC(=O)Nc1ccc(C(=O)CSc2nnc(-c3ccc(O)cc3)n2CC2CCCO2)cc1OC (stereo unspecified)	inactive	
CC(=O)N1CCC2(CCCN(C(=O)Nc3cccc(F)c3)C2)CC1	inactive	
CC(=O)OC[C@H]1O[C@@H](O/N=C(\C)CCC(=O)OC[C@@H]2O[C@H](C#Cc3ccccc3)C=C[C@@H]2Oc2ccc(C)cc2)[C@H](OC(C)=O)[C@@H](OC(C)=O)[C@H]1OC(C)=O		-5.25% [at 11.4 µM]
c1ccc2c(N3CCNCC3)nc(-c3ccc4c(c3)OCO4)nc2c1	12.6 µM (active)	
CCN(CC)C(=O)CSc1nc2ccc(NC(=O)CSc3nnc(COc4ccccc4C)n3C)cc2s1	inactive	
